Source: PubChem BioAssay (several laboratories)
An excerpt weighted towards active compounds, which were near 3.9% of everything screened.
SKKanGAS inh: inhibitors of SKKanGAS S. pyogenes growth in kanamycin (SK-promoter or general growth effect); BacTiter-Glo, 6 h; inhibition, % at 7.5 µM; actives 1.3% (n = 300,000);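 active means mean replicate score, as percent of positive control median, at least 50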;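 further: strain carries kanamycin resistance gene driven by streptokinase promoter and grows in 40 µg/ml kanamycin; loss of luminescence reflects streptokinase promoter inhibition or plain growth inhibition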
Platelet DG rel: modulates dense granule release in human platelets; human platelet-rich plasma, SFLLRN dense granule ATP release, luminescence; inhibition, %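 (compounds screened at 7.5 µM in platelet-rich plasma)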; actives 0.22% (n = 300,000); AID 1663;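 active means mean replicate score, as percent of positive control, at or above 50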
Rtt109 Vps75: inhibitors of Candida albicans Rtt109/Vps75 histone acetyltransferase | actives 0.16% (n = 330,000) | Q5AAJ8 | inhibition, % at 34.9 µM | purified Rtt109/Vps75, ThioGlo CoA-SH fluorescence, 4 h | AID 540336;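 active means inhibition of at least 50% in every replicate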
WT yeast gro inh: growth inhibition of WT yeast, mitochondrial fusion screen. mitochondrial fusion phenotypic screen, WT strain. inhibition, % at 10 µM. actives 2.1% (n = 190,000). AID 1362; in the data active means inhibition above about 58%; tested in S. cerevisiae
TPT1 inh: C. albicans TPT1 enzyme inhibition. recombinant caTPT1, FP RNA substrate dephosphorylation. inhibition, % at 5 µM. actives 0.81% (n = 300,000). AID 1962;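 active means inhibition above the mean of all tested compounds plus 3 SD, set per screening campaign, cut at about 24% in these data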
PHOSPHO1 block: inhibitors of human PHOSPHO1 phosphatase; Q8TCT1; recombinant PHOSPHO1, absorbance phosphatase assay; inhibition, % at 13.3 µM; actives 1.1% (n = 290,000); in the data active means inhibition above about 60%
Target sequence (Q8TCT1 whole entry, looked up): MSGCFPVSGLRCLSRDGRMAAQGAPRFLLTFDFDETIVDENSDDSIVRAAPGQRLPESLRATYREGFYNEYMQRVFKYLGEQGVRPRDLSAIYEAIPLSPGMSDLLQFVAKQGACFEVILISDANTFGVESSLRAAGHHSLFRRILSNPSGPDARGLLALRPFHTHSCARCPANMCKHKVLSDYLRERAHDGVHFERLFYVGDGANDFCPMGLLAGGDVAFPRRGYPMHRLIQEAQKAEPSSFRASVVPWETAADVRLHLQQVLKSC
Large screens that a line does not name were inactive.

CC(=O)Oc1ccc(-c2cccc(C(=O)Oc3ccccc3)c2)cc1	WT yeast gro inh 73.7
CN(C)c1ccc(C=C2C(=O)OC(C)(C(C)(C)C)OC2=O)cc1 (stereo not drawn)	none
COc1cc(/C=N/Nc2ccc(C(=O)O)cc2)ccc1O	none
O=C(N/N=C\c1cc(Br)ccc1O)c1ccc(S(=O)(=O)N2CCCCC2)cc1	SKKanGAS inh 106.0
Cc1cccc2nc(-c3ccco3)c(Nc3ccccc3)n12	none
CCCOP(=O)(c1ccc(N(C)C)cc1)C(Nc1ccccc1)c1ccc(N(C)C)cc1 (stereo not drawn)	none
O=C1C=CC(=O)N1CCNc1ncc(C(F)(F)F)cc1Cl	SKKanGAS inh 76.6, WT yeast gro inh 97.2 (no result: TPT1 inh)
O=C(NC1CC2CCCC(C1)N2C(=O)Nc1cccc(F)c1)C1CC1 (stereo not drawn)	none (no result: WT yeast gro inh)
CCN(CC)C(=O)Oc1ccc(Cl)c2cccnc12	none
COc1ccc(C2/C=C\CC(NS(=O)(=O)c3ccc(C)cc3)CC(=O)N2Cc2ccccc2F)cc1 (stereo not drawn)	none (no result: SKKanGAS inh, Platelet DG rel, WT yeast gro inh, TPT1 inh, PHOSPHO1 block)
O=C(CNC(=S)N(Cc1ccccc1)Cc1ccccc1F)NCc1ccc(Cl)cc1	WT yeast gro inh 81 (no result: TPT1 inh)
Cc1nonc1C(=O)N/N=C/c1cccc(O)c1	Platelet DG rel 57
COc1ccccc1NC(=O)COC(=O)CCn1c(C)csc1=O	none (no result: WT yeast gro inh, PHOSPHO1 block)
Nc1cc(=O)[nH]c(SCc2ccc(Cl)cc2)n1	none
Cc1ccc(-n2cccc2C(=S)N=P(N(C)C)(N(C)C)N(C)C)cc1	WT yeast gro inh 65, PHOSPHO1 block 67
CCC(C)C(=O)Nc1nc(C)c(-c2csc(Nc3ccccc3OC)n2)s1 (stereo not drawn)	PHOSPHO1 block 74.3
Nc1nonc1C(=O)NCCN=Cc1cc(Cc2ccccc2)cc(Br)c1O	SKKanGAS inh 52
CC(C)(C)c1ccc(C(=O)Nc2nnc(C3=COCCO3)o2)cc1	SKKanGAS inh 80.3 (no result: WT yeast gro inh)
NC(=O)C1CN(C(=O)c2cccc(S(=O)(=O)N3CCc4ccccc43)c2)c2ccccc2O1 (stereo not drawn)	none (no result: SKKanGAS inh, Platelet DG rel, WT yeast gro inh, TPT1 inh, PHOSPHO1 block)
NC(=O)COC(=O)c1ccc(S(=O)(=O)N2CCCCCC2)cc1	none
CC(Oc1ccc(Br)cc1)c1nc2c3ccccc3nc(=S)n2[nH]1 (stereo not drawn)	SKKanGAS inh 92.3
Cn1c(=O)c2c(nc(N3CCCCCC3)n2Cc2cccc3ccccc23)n(C)c1=O	WT yeast gro inh 81
CSc1ccccc1-c1n[nH]c(=S)o1	SKKanGAS inh 56 (no result: Rtt109 Vps75, TPT1 inh)
CC(C)(C)N=C1NN=C(c2cc3ccccc3o2)CS1	WT yeast gro inh 67
COCCCNC(=O)C1C2C=CC3(CN(Cc4ccc(C)cc4)C(=O)C13)O2 (stereo not drawn)	PHOSPHO1 block 60
CCCN(CCC)S(=O)(=O)c1ccc(C(=O)Nc2nnc(COC)o2)cc1	SKKanGAS inh 69
C[C@@]12C(=O)N(CC3CCCO3)CC(=O)N1[C@H]1c3ccccc3OC[C@@H]1[C@@H]2c1ccccc1 (stereo partly drawn)	none (no result: SKKanGAS inh, Platelet DG rel, WT yeast gro inh, TPT1 inh, PHOSPHO1 block)
CC(=O)Nc1ccc(C(=O)OCc2ccc(Br)cc2)cc1	WT yeast gro inh 69
CN(c1ccc(C(=O)Nc2cccnc2)cc1)S(=O)(=O)c1ccccc1	none (no result: WT yeast gro inh)
CCc1ccccc1OCc1nc2ccc(S(=O)(=O)N3CCOCC3)cc2[nH]1	none
COc1cc(/C=C/c2ccc3cccc(O)c3n2)cc(OC)c1OC	SKKanGAS inh 96 (no result: WT yeast gro inh)
CC1c2ccccc2-c2ccccc2N1C (stereo not drawn)	none (no result: SKKanGAS inh, Platelet DG rel, WT yeast gro inh, TPT1 inh, PHOSPHO1 block)
O=C(Nc1ccc(F)c(Cl)c1)Nc1csc2ccccc12	SKKanGAS inh 95 (no result: WT yeast gro inh)
Cn1c(COc2ccc3ccccc3c2)nnc1SCC(=O)O	PHOSPHO1 block 62
O=C(COC(=O)COc1ccccc1F)Nc1ccc2c(c1)OCO2	none (no result: SKKanGAS inh, Platelet DG rel, WT yeast gro inh, TPT1 inh, PHOSPHO1 block)
Cc1cc(C)n(-c2nc(NCCC(C)C)c3c4c(sc3n2)COC(C)(C)C4)n1	SKKanGAS inh 64.5, WT yeast gro inh 80.3 (no result: TPT1 inh)
Cc1cc(C)c(NC(=O)CN(C)CC(=O)Nc2cccc(S(=O)(=O)N(C)c3ccccc3)c2)c(C)c1	none (no result: SKKanGAS inh, Platelet DG rel, WT yeast gro inh, TPT1 inh, PHOSPHO1 block)
CCOC(=O)c1ccccc1NC(=O)COC(=O)C(CCSC)NC(=O)COc1ccccc1 (stereo not drawn)	none (no result: WT yeast gro inh, PHOSPHO1 block)
Cc1cnc(C(=O)OCC(=O)c2ccc(C)s2)cn1	none (no result: SKKanGAS inh, Platelet DG rel, WT yeast gro inh, TPT1 inh, PHOSPHO1 block)
COc1ccc(Cl)cc1C(=O)CSc1nnnn1C1CCCCC1	WT yeast gro inh 72
CCn1c(-c2ccc(-c3ccccc3)cc2)c[nH]c1=S	PHOSPHO1 block 97
CCOC(=O)c1c(S(=O)(=O)NCC(=O)NCc2ccc(C)cc2)c(C)n(C)c1C	none (no result: WT yeast gro inh)
COc1ccc(/C=C/c2ccc3cccc(O)c3n2)cc1Br	SKKanGAS inh 93 (no result: Rtt109 Vps75, WT yeast gro inh)
CCc1ccn2cc(-c3ccc4c(c3)OCO4)nc2c1	Platelet DG rel 50 (no result: WT yeast gro inh)
